According to PubChem BioAssay (NCI):
Compounds without any hit were thinned out: in the full panel of roughly 83,000, 20% have a hit.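 Single-concentration screen, 48 h exposure, 96-well plates. Endpoint: percent growth. Below 10 = active.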 A number with no mark means an inactive call. Calls of active or inactive are those of the source.

test system: HL-60(TB) leukemia; test: NCI-60 one-dose screen, 48 h (100 = growth as untreated, 0 = no growth, -100 = all killed); conditions: 10 µM unless noted

SMILES	growth
CN(C)c1ccc(/C=C(\C#N)c2cc3ccccc3n2C)cc1	2.69% (active)
CN(C)c1ccc(/C=N\NC(=O)c2ccc3nc(-c4ccc(Cl)cc4)[nH]c3c2)cc1	37.4%
CCCCCC(=O)c1ccc(OCCCN2CCN(C(=O)OCC)CC2)cc1	72.4%
C/C(=C(\c1ccc(OCCN2CCOCC2)cc1)c1ccc(OC(=O)C2CCCCC2)cc1)c1ccc(Cl)cc1	96.4%
O=C1NC(=C(Cl)Cl)/C(=N/S(=O)(=O)NCCc2c[nH]c3ccccc23)N1	50.2%
CCCCNc1ccc2c3c1cccc3c(=O)n1c3ccccc3nc21	63.4%
CC[C@H](C)[C@H](NC(=O)[C@H](CCCNC(=N)N)NC(=O)[C@H](Cc1c[nH]c2ccccc12)NC(=O)[C@@H](NC(=O)[C@H](CCCCN)NC(=O)[C@H](CCCCN)NC(=O)[C@@H](NC(=O)[C@@H](NC(=O)[C@@H](NC(=O)[C@H](CCCCN)NC(=O)[C@H](Cc1ccccc1)NC(=O)[C@H](CCCCN)NC(=O)[C@H](CCCCN)NC(=O)[C@H](Cc1ccccc1)NC(=O)[C@@H](NC(=O)[C@@H](N)CCCCN)[C@@H](C)CC)[C@@H](C)O)[C@@H](C)CC)[C@@H](C)CC)C(C)C)C(=O)N[C@@H](Cc1ccccc1)C(=O)NCC(=O)N[C@@H](CCCNC(=N)N)C(=O)N[C@@H](Cc1ccccc1)C(N)=O	14.9%
CC/C(=C(/c1ccc(O)cc1)c1ccc(OCCN2CCCCCC2)cc1)c1ccc(Cl)cc1	53.9%
CCCCC(=O)Nc1ncc(Cc2ccccc2Cl)s1	-7.94% (active)
Cc1ccc2oc(=O)cc(C3c4ccc([nH]4)C(c4cc(=O)oc5ccc(C)cc45)c4ccc([nH]4)C(c4cc(=O)oc5ccc(C)cc45)c4ccc([nH]4)C(c4cc(=O)oc5ccc(C)cc45)c4ccc3[nH]4)c2c1 (stereo not given)	-24% (active)
NC[C@@H]1O[C@H](O[C@@H]2[C@@H](CO)OC(O[C@@H]3[C@@H](O)[C@H](N)C[C@H](N)[C@H]3OC3O[C@H](CN)[C@@H](O)[C@H](O)[C@H]3N)[C@@H]2O)[C@H](N)[C@@H](O)[C@@H]1O (stereo not given in full)	94.7%
COc1cccc2c1C(=O)c1c(O)c3c(c(O)c1C2=O)CC(O)(/C(C)=N/NC(=O)CCCCC(=O)N/N=C(\C)C1(O)Cc2c(O)c4c(c(O)c2C(OC2CC(N)C(O)C(C)O2)C1)C(=O)c1c(OC)cccc1C4=O)CC3OC1CC(N)C(O)C(C)O1 (stereo not given)	-9.19% [5 µM] (active)
NC(=O)N/N=C\c1ccco1	102%
CC1(C)N=C(N)N=C(N)N1c1cccc(Br)c1	33.9%
Cc1c(C)n(CC(O)CNC2CCCCC2C)c2ccccc12 (stereo not given)	-13.8% (active)
O=C(Nc1cccc([N+](=O)[O-])c1)NN1CCCCCC1	112%
O=C1/C(=C\c2cccc(OCCCCCOc3ccc(Cl)cc3)c2)N=C2SCCCN12	36%
C=CCNc1ccc2c3c(cccc13)C(=O)N(CC=C)C2=O	102%
O=C(c1ccccc1)C(CCc1ccccn1)CCc1ccccn1	107%
CN(C)c1ncc(-c2ccc(C(F)(F)F)cc2)c(NC2CCCCCC2)n1	39.8%
CCN(CC)c1ccc(/C=C2\SC(=O)C(Nc3nnc(-c4cccnc4SCc4ccccc4)o3)C2=O)cc1 (stereo not given)	19.4%
COc1ccc(C2Nc3nc(OC)n(C)c(=O)c3N=C3c4ccccc4C(=O)C32)cc1 (stereo not given)	67.1%
Cc1ccc2c(c1)Nc1ccc(C)cc1C2(C)C	81%
CCOC(=O)c1c(C)nc2c(c1N)C(=O)C(=O)N2Cc1ccc(OC)cc1	46.6%
CCN=c1sc2c(n1NC(=O)c1cc3ccc1CCc1ccc(cc1)CC3)C(=O)c1ccccc1C2=O	-18.3% (active)
CCC(c1ccc(O)cc1)C(CC)c1ccc(O)c(F)c1 (stereo not given)	56.1%
Cc1nn2c(-c3nc4cc(Cl)c(Cl)cc4[nH]3)c(-c3ccc(F)cc3)nc2s1	106%
COc1cc([C@@H]2NC(=O)NC(C)=C2C(=O)Nc2nc(-c3ccc(Cl)cc3)cs2)ccc1O	100%
COC(=O)c1ccc2oc(NC(=O)c3ccc(Nc4ccc([N+](=O)[O-])cc4C)c([N+](=O)[O-])c3)nc2c1	99.7%
O=C(CSc1nc2ccccc2[nH]1)Nc1cccc(Cl)c1	102%
